ALDH1A1 block – blocks purified human ALDH1A1 activity. Potency, µM (top dose mostly 75.3 µM), without a hit: at the top dose activity, negative = inhibition, most hits filed as inhibitors. AID 1030. P00352. Purified ALDH1A1, NADH fluorescence, propionaldehyde substrate. 7.3% of 220,000 active;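 further: plate controls were no enzyme wells and a reference inhibitor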
Tau fluor counter – counter-screen for tau fibril formation inhibitors; tau K18 P301L Alexa594 fluorescence, heparin fibrillization; Potency, µM (top dose mostly 57.7 µM), for inactives: at the top dose activity change, negative = decrease; 0.93% of 280,000 active; AID 1463; active means well fitted curve in the direction sought with a large enough effect; inconclusive means small, poorly fitted or top-dose-only effect, or another doubt; inactive means no such curve, though single readings can be large; an effect the other way counts as inactive or inconclusive; further: nearly all actives have a fitted effect of over 55% in size
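Human K18 P301L tau (15 uM unlabeled plus 0.24 uM Alexa 594-labeled, final) in 100 mM sodium acetate pH 7 was mixed with compound and 20 uM heparin and incubated 6 hr at 37 C.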
Tau fibril ThT – blocks human tau fibril formation measured by thioflavin T; P10636; recombinant tau K18 P301L (four-repeat tau fragment), heparin-induced fibrillization, ThT fluorescence; Potency, µM (series often up to 57.4 µM), for inactives: at the top dose activity, negative = inhibition, hits mostly inhibitors; 2.1% of 270,000 active; AID 1460; active means well fitted curve in the direction sought with a large enough effect; inconclusive means small, poorly fitted or top-dose-only effect, or another doubt; inactive means no such curve, though single readings can be large; an effect the other way counts as inactive or inconclusive; further: nearly all actives have a fitted effect of over 55% in size
Target sequence (P10636 561-689 P618L limits assumed): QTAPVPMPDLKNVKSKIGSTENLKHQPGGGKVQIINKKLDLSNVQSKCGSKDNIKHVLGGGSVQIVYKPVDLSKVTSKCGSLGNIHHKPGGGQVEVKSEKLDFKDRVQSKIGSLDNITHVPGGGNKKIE
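In this qHTS, human K18 P301L tau is incubated with compound and heparin for 6 hr at 37 C, and Thioflavin T fluorescence then reports fibril load.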
JMJD2E inh – inhibitors of human JMJD2E histone demethylase | Potency, µM (highest dose often 57.1 µM), for the others: top-dose activity change, negative = inhibition, actives largely listed as inhibitors | JMJD2E catalytic domain, FDH-coupled NADH fluorescence (FDH is formaldehyde dehydrogenase) | B2RXH2 | 1.6% of 230,000 active | AID 2147;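 further: 0% = wells with enzyme and -100% = buffer wells without enzyme; nearly all actives have a fitted effect of over 50% in size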
Target sequence (B2RXH2 1-337 limits assumed): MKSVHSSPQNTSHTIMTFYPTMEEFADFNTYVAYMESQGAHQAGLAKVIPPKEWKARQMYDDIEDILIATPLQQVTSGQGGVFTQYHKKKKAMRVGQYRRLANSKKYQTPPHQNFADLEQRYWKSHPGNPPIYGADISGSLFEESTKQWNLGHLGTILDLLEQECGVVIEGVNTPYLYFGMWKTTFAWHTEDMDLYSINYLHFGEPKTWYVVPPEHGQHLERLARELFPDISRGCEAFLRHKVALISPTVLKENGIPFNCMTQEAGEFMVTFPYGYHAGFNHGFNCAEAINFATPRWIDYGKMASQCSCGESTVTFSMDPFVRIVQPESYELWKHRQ
HPGD block – blocks human HPGD enzyme activity. purified HPGD, NADH fluorescence kinetic, PGE2 substrate. P15428. Potency, µM, inactives show at the highest dose activity change, negative = inhibition, usual class: inhibitors. 4.3% of 150,000 active
Target sequence (P15428 whole entry, looked up): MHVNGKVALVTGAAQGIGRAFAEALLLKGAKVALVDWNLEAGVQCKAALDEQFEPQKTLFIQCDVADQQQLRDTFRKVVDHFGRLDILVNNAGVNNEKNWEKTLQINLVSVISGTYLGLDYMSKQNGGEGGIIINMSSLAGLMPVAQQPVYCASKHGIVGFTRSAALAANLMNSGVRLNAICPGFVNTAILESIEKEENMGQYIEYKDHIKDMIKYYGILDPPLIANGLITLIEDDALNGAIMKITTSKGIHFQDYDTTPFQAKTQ
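NADH formation kinetics: reaction with 30 uM PGE2 and 1 mM NAD+ (final), 20 nM enzyme, Tris-HCl pH 8 with Tween 20, after 15 min compound preincubation at room temperature. Fluorescence change, last versus first of five reads.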
Tau fibril FP – inhibitors of human tau fibril formation; K18 P301L tau heparin fibrillization, Alexa594 FP, 6 h; Potency, µM (titrated, usually from 57.7 µM), inactives show at the highest dose activity, negative = inhibition, usual class: inhibitors; 0.39% of 280,000 active; P10636; active means well fitted curve in the direction sought with a large enough effect; inconclusive means small, poorly fitted or top-dose-only effect, or another doubt; inactive means no such curve, though single readings can be large; an effect the other way counts as inactive or inconclusive; further: nearly all actives have a fitted effect of over 55% in size
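Human tau K18 […] P301L fragment, 15 uM unlabeled plus 0.24 uM Alexa 594-labeled tau (final), with compound and 20 uM heparin in 100 mM sodium acetate pH 7; 6 hr at 37 C, then Alexa 594 FP read.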
Starred values were filed as active, the others as inactive; ? = inconclusive; nt = no result shown; [ ] = dose if it differs, or a comment. In the library only some 9.9% were active in any assay of this set; here they are far more common. Unless noted, the call rests on the fitted dose curve; in most records, active means well fitted inhibition curve with a large enough effect (not every such curve was filed as active); inconclusive means small, poorly fitted or top-dose-only effect, or another doubt; inactive means no such curve, though single readings can be large or run the other way. Unless noted, on the % scale 0 is the no-effect control and ±100 the full control effect; potency means the concentration at half of the fitted maximal effect.

SMILES	ALDH1A1 block	Tau fluor counter	Tau fibril ThT	JMJD2E inh	HPGD block	Tau fibril FP
CN1CCN(C(c2cccnc2)c2ccc3cccnc3c2O)CC1 (stereo unspecified)	1.89µM*	-2.5%	8.3%	2.8%	-29.2%	-7.2%
O=C(OCC(=O)N1CCCC1)c1ccc(NS(=O)(=O)c2cccs2)cc1O	?	-6.6%	-9.2%	-8.4%	nt	6.0%
O=C(CSc1nnc(C2CC2)n1Cc1ccco1)NCC(F)(F)F	23.8µM*	1.0%	-5.9%	-5.6%	nt	0.8%
C=CC1=C[C@@H](O)C2OC2C12OCCCO2 (stereo partly specified)	1.1%[13.5 µM]	-5.4%[11.6 µM]	-6.0%[11.5 µM]	nt	nt	-12.6%[11.6 µM]
C=CCn1c(=NC(=O)c2ccccc2[N+](=O)[O-])sc2cc(S(C)(=O)=O)ccc21	7.7%	-13.8%	-14.5%	0.6%	-0.4%	1.1%
Oc1ccc(N2CCN(C(c3ccccn3)c3nnnn3C3CCCC3)CC2)cc1 (stereo unspecified)	25.1µM*	-15.6%	?	?	-27.5%	-2.1%
CCC(=O)Nc1ccc(C(=O)N/N=C/c2ccccc2[N+](=O)[O-])cc1	28.2µM*	6.3%	?	-18.2%	-20.5%	5.3%
CCCCc1nc(NCCN2CCOCC2)c(C#N)c2c1COC(C)(C)C2	11.2µM*	0.5%	-0.2%	?	-17.6%	3.5%
COCCCNC(=O)c1c(NC(=O)Cc2coc3cc(C)ccc23)sc2c1CCCC2	nt	-27.8%	-11.6%	nt	nt	5.3%
C=C(C)COc1ccc(-c2ncncc2Oc2ccc(OC)cc2)c(O)c1	20µM*	-9.8%	-8.6%	3.6%	17.8µM*	3.3%
Cc1cc(F)ccc1NCC(=O)Nc1ccccc1Br	28.2µM*	3.8%	1.1%	-2.7%	nt	10.4%
CCOc1ccc(-c2nnc(SCC(=O)NCc3ccccc3)nc2-c2ccc(OCC)c(OC)c2)cc1OC	nt	-4.2%	1.3%	nt	nt	-0.9%
CCN(CC)c1ccc(NC(=O)CN2CCN(c3nc(C)cc(C)n3)CC2)cc1	7.94µM*	5.8%	6.0%	-1.8%	?	3.8%
COc1cccc(C(=O)N2CCN(C(=O)c3cccs3)CC2)c1OC	22.4µM*	-4.2%	-2.5%	-1.1%	-9.4%	-11.2%
CC1=C(C(=O)Nc2ccccn2)C(c2ccc(Cl)cc2Cl)NC(=S)N1 (stereo unspecified)	2.51µM*	-8.4%	-2.8%	2.5%	nt	-3.7%
COc1ccc2cnn(-c3ccc(C)cc3)c(=O)c2c1OC	?	3.3%	6.1%	4.3%	25.1µM*	-1.7%
COc1ccc(Cn2c(=O)c3oc4ccccc4c3n(Cc3ccccc3)c2=O)cc1	nt	-10.0%	8.3%	nt	nt	-7.3%
Cc1ccc(Cn2nnc3c(=O)[nH]c(C4CCN(C(=O)Cc5ccccc5F)CC4)nc32)cc1	nt	-10.8%	-14.0%	nt	nt	-8.3%
COc1ccc(/C=C(\C#N)C(=O)C(C)(C)n2cncn2)cc1	-1.8%	-13.2%	-3.9%	3.0%	nt	?
Cc1ccc(S(=O)(=O)NCCSc2ncccn2)cc1	14.4%	11.7%	3.7%	6.6%	nt	14.8%
CC(=O)N=Nc1[nH]c(N)c2ccccc12	-2.5%	5.9%	-0.6%	-4.0%	nt	2.3%
O=C(CCn1cnc2onc(-c3ccc(F)cc3)c2c1=O)Nc1cccc(C(F)(F)F)c1	nt	?	13.7%	nt	nt	22.4µM*
CCN(CCO)C1CC(=O)N(c2ccccc2C)C1=O (stereo unspecified)	3.55µM*	-4.1%	?	-0.9%	-23.0%	-3.0%
O=C(CSc1nccn1Cc1ccc(F)cc1)Nc1nc2ccccc2s1	nt	?	-6.0%	nt	nt	-8.4%
Cc1c(Cl)cccc1NC(=O)NCc1c(-n2cccc2)sc2c1CCCC2	nt	-15.8%	-13.4%	nt	nt	-1.1%
SMILES	ALDH1A1 block	Tau fluor counter	Tau fibril ThT	JMJD2E inh	HPGD block	Tau fibril FP
CC(NC(=O)COC(=O)/C(=C/c1cccs1)c1cccs1)c1ccccc1 (stereo unspecified)	5.5%	-14.7%	?	-0.4%	-22.3%	-5.0%
Cn1c2c(c(=O)n(C)c1=O)C(c1ccccc1F)C(C#N)=C(N)O2 (stereo unspecified)	?	-18.6%	20µM*	?	nt	?
CC1CCCCN1C(=O)/C(=C\c1ccccc1)c1ccccc1 (stereo unspecified)	-5.2%	-3.7%	-9.6%	1.2%	14.1µM*	-0.2%
Cc1cccc(OC(C)C(=O)Nc2ncn[nH]2)c1 (stereo unspecified)	nt	4.6%	0.5%	nt	nt	0.0%
O=C(CCc1nc(-c2ccccc2Cl)no1)NCC1CCCO1 (stereo unspecified)	-8.0%	-0.3%	1.5%	5.1%	nt	5.0%
Cc1[nH]c2ccccc2c1/C=N/NC(=S)NC(C)C	-1.0%	15.8µM*[quencher]	?	-13.6%	nt	13.4%
O=C(CN1CCN(c2ncccn2)CC1)N1CCCc2c1c(=O)oc1ccc(O)cc21	0.794µM*	-4.6%	-2.6%	-12.6%	-11.5%	-2.2%
O=C(O)Cc1coc2ccc3ccccc3c12	-5.9%	8.8%	6.6%	?	nt	4.6%
O=C(CCC(=O)CCN1CCCCC1)CCN1CCCCC1	0.631µM*	-9.9%	?	-0.3%	-4.0%	?
CCOC(=O)N1CCc2c(sc3c2c(=O)n(Cc2ccccc2)c(=O)n3CC(=O)Nc2ccc(F)cc2)C1	nt	?	7.7%	nt	nt	10µM*
O=C1CC(=O)c2c1cccc2[N+](=O)[O-]	nt	5.62µM*[quencher]	nt	-9.2%	nt	?
CCc1cc(C(=O)c2ccc(C)cc2)c(NC(=O)CCl)s1	2.51µM*	-20.4%	?	-7.1%	-15.6%	4.9%
COC(=O)c1ccc(C(NC(=O)c2ccco2)[C@]2(C)C[C@H]2C2CCCCC2)cc1 (stereo partly specified)	3.55µM*	-11.8%	?	-19.7%	-11.1%	-1.5%
COC(=O)C(CCCCNC(=O)OCc1ccccc1)NC(=O)CN (stereo unspecified)	28.2µM*	0.3%	-8.1%	2.3%	-3.1%	-4.1%
Cc1ccc(NC(=O)Cn2c(=O)n(Cc3nc(-c4ccccc4)no3)c(=O)c3cc4c(cc32)OCO4)cc1F	nt	-17.4%	19.0%	nt	nt	?
CC1CCN(c2ncnc3c2cnn3-c2ccccc2)CC1	?	-19.3%	?	1.3%	28.2µM*	0.5%
CCOC(=O)C1=C(Cc2ccc(F)cc2)C(=O)c2ccccc2C1=O	?	?	10µM*	?	7.94µM*	15.8µM*
N=C1Sc2ccccc2C2=NCCCN12	10µM*	-17.3%	7.08µM*	?	2.24µM*	14.1µM*
CC1=C(C(=O)OC2CCCCCC2)C(c2ccc(C)o2)C2=C(CCCC2=O)N1 (stereo unspecified)	?	-0.8%	3.6%	5.8%	?	-5.2%
Fc1ccccc1C(c1nnnn1C1CCCC1)N1CCN(Cc2ccccc2)CC1 (stereo unspecified)	?	-6.3%	-7.2%	7.1%	1.9%	-2.1%
CCCOc1ccc(CN(CCC#N)C(=S)NC(=O)c2ccccc2)cc1	-4.0%	-6.3%	3.0%	0.8%	28.2µM*	-12.2%

Bioassay records (PubChem)
